The values that follow come from PubChem BioAssay (NCI).

The panel holds about 79,000 compounds, 15% with a hit somewhere; the sample as a whole holds those more often. Values without a mark were called inactive. Active and inactive are the calls of the source. Rule as the data show it: active = growth inhibition above about 70%; inactive = the rest.

The nature of assay [1]: NCI Yeast Anticancer Drug Screen. Data for the rad50 strain (AID 155).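 Also: 0% = growth of vehicle-only cultures of the same strain.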 The note with it: S. cerevisiae rad50 strain growth inhibition; at 50.0 µM; active compounds read high. The gist of the method: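 A DNA repair-deficient yeast mutant serves as the test organism; compound-induced growth inhibition is calculated against vehicle-treated cells.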
Assay [2] in a line: NCI Yeast Anticancer Drug Screen. Data for the mec2-1 strain (AID 157). The note with it: S. cerevisiae mec2-1 strain, at 50.0 µM, active compounds read high. Put shortly:
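mec2-1 yeast strain, carrying an alteration in DNA damage repair or cell cycle control, was exposed to compounds; growth inhibition was measured relative to vehicle-treated controls.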

A short description of assay [3]: NCI Yeast Anticancer Drug Screen. Data for the sgs1 mgt1 strain (AID 161).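 Also: 0% = growth of cultures given vehicle only.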 The settings on record: S. cerevisiae sgs1 mgt1 strain, at 50.0 µM, active compounds read high. Put shortly:
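Percent growth inhibition was derived by comparing compound-exposed mutant yeast with vehicle-exposed cultures. The strain carries alterations in DNA damage repair.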

A short description of assay [4]: NCI Yeast Anticancer Drug Screen. Data for the cln2 rad14 strain (AID 165).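 Also: 0% = growth equal to vehicle treated cultures.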 The note with it: S. cerevisiae cln2 rad14 strain, at 50.0 µM, active compounds read high. Put shortly: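 Yeast carrying cln2 and rad14 alterations (cell cycle control and DNA damage repair) were exposed to compounds. Growth inhibition was measured against vehicle-treated controls.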
The nature of assay [5]: NCI Yeast Anticancer Drug Screen. Data for the bub3 strain (AID 167). The note with it: S. cerevisiae bub3 mutant strain, at 50.0 µM, active compounds read high. Put shortly: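 Inhibition values come from growth of compound-treated mutant yeast normalised to vehicle-treated controls.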
Assay [6] can be described thus: NCI Yeast Anticancer Drug Screen. Data for the mlh1 rad18 strain (AID 175). The settings on record: S. cerevisiae mlh1 rad18 strain growth inhibition; at 50.0 µM; active compounds read high. Put shortly:
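Growth inhibition of the yeast strain was measured after compound exposure and expressed relative to vehicle-treated controls. The strain carries defined defects in DNA damage repair.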

For the molecule `CN1CCN(CCCO)CC1`, the growth inhibition in assay [1] was -15.2%; in assay [2], 3.3%; in assay [3] it was -8.85%; in assay [4], -16.4%; in assay [5] it was 5.05%; in assay [6], -0.25%.
For `COc1cc(O)c2c(c1)C(=O)c1cc(C)cc(O)c1C2=O`, the growth inhibition in assay [1] was -15.1%; in assay [2], -22.9%; in assay [3], -18.6%; in assay [4], -21.1%; in assay [5], -26.2%; in assay [6] it was -10.8%.
Regarding `CC1(C)CNC[C@@](C)(O)C(=O)NC(C)(C)CNC[C@@](C)(O)C(=O)N1`, the growth inhibition was 9.75% in assay [1]; 5.75% in assay [2]; -32.6% in assay [3]; 4.7% in assay [4]; -46.3% in assay [5]; -9.2% in assay [6].
For `COc1ccc(C(=O)OCc2ccccc2CN2CCCCC2)cc1`, the growth inhibition is -4.75% in assay [1]; -7.25% in assay [2]; 11.4% in assay [3]; -16.3% in assay [4]; -14.2% in assay [5]; -5.6% in assay [6].
Take `CC1OC(OCC2OC(Oc3c(-c4ccc(O)cc4)oc4cc(O)cc(O)c4c3=O)C(OC3OC(C)C(O)C(O)C3O)C(O)C2O)C(O)C(O)C1O` (stereo unspecified): the growth inhibition was -13.7% in assay [1]; -21.2% in assay [2]; -2.2% in assay [3]; 2.75% in assay [4]; -2.9% in assay [5]; 5.6% in assay [6].
Turning to `Nc1cc(Cl)c(N)c(Cl)c1`, the growth inhibition in assay [1] was 1.8%; in assay [2], -21.6%; in assay [3] it was -9.65%; in assay [4] it was 14.1%; in assay [5], -19.4%; in assay [6] it was -0.9%.
As to `CSC(SC)[P+](c1ccccc1)(c1ccccc1)c1ccccc1`, the growth inhibition in assay [1] is 94.1% (active); in assay [2], 93.9% (active); in assay [3], 90.7% (active); in assay [4], 93.5% (active); in assay [5], 91.2% (active); in assay [6], 93.5% (active).
On to `CCCCN(CCCC)CC(=O)NC(N)=O`, for which the growth inhibition in assay [1] is 4.6%; in assay [2] it was 0.9%; in assay [3] it was -6.95%; in assay [4] it was -2.8%; in assay [5], 10.3%; in assay [6], -6.8%.
For the molecule `COC(=O)C(CCc1ccccc1[N+](=O)[O-])C(=O)OC`, the growth inhibition was 38.6% in assay [1]; 10.8% in assay [2]; 11.7% in assay [3]; -4.45% in assay [4]; 43% in assay [5]; 34.1% in assay [6].
For the molecule `O=c1[nH]nc(SCc2ccccc2)c(=O)n1C(c1ccccc1)c1ccccc1`, the growth inhibition in assay [1] is 26.4%; in assay [2], 12.4%; in assay [3], 18.6%; in assay [4], 28.2%; in assay [5], 8.05%; in assay [6], 5.3%.
Consider `C=CCc1cccc(C2N(Cc3ccc(OC)cc3OC)CCCN2Cc2ccc(OC)cc2OC)c1O`, for which the growth inhibition in assay [1] is 26.6%; in assay [2], 7%; in assay [3], -0.75%; in assay [4], 16.6%; in assay [5], -2.05%; in assay [6], 17.8%.
`C1=C(c2ccccc2)NC2=N[C@H]3CCCC[C@@H]3N2C1c1ccccc1` (stereo partly specified): the growth inhibition in assay [1] is 18.9%; in assay [2] it was 10.4%; in assay [3] it was 22.8%; in assay [4], -7.55%; in assay [5], 33.8%; in assay [6], 91.5% (active).
For the molecule `CC1CCC(C(C)C)N(C)CC1` (stereo unspecified), the growth inhibition was -17.2% in assay [1]; -22.6% in assay [2]; -6% in assay [3]; 3.75% in assay [4]; -8.15% in assay [5]; -2.2% in assay [6].
`C=CCC1(/C(=C\CC)CCC)C(=O)NC(=O)N=C1N` (stereo unspecified): the growth inhibition is 8.45% in assay [1]; -0.3% in assay [2]; 10% in assay [3]; -36.8% in assay [4]; -11.2% in assay [5]; 8.3% in assay [6].
`C[N+]1(C)CCC2=CC(=O)CC(c3ccccc3)C2C1` (stereo unspecified): the growth inhibition was 11.7% in assay [1]; -0.6% in assay [2]; 12.6% in assay [3]; 20.8% in assay [4]; -3.3% in assay [5]; -12% in assay [6].
Consider `COC(=O)C1=C(C(=O)OC)C2(CCCCCC2=O)OC1=O` (stereo unspecified), for which the growth inhibition in assay [1] is -0.65%; in assay [2], 5.45%; in assay [3], -12.8%; in assay [4] it was 8.9%; in assay [5] it was 3.85%; in assay [6] it was -8.25%.
For `CC(=O)OCC(C)(C)C(OC(C)=O)C(C)C` (stereo unspecified), the growth inhibition in assay [1] was 16.1%; in assay [2], 0.75%; in assay [3], 13.8%; in assay [4], -46.8%; in assay [5], -0.5%; in assay [6], 11.2%.
As for `O=C1c2ccccc2-c2ccc(N3C(=O)c4c(Br)c(Br)c(Br)c(Br)c4C3=O)cc21`, the growth inhibition in assay [1] was 10.6%; in assay [2], -2.2%; in assay [3], 12.9%; in assay [4], -36.8%; in assay [5] it was -4.6%; in assay [6] it was -17.5%.
On to `COC1/C=C/OC2(C)Oc3c(C)c(O)c4c(O)c(c(/C=N/N(C)c5ccc([N+](=O)[O-])cc5[N+](=O)[O-])c(O)c4c3C2=O)NC(=O)C(C)=C/C=C/C(C)C(O)C(C)C(O)C(C)C(OC(C)=O)C1C` (stereo unspecified), for which the growth inhibition in assay [1] was 10.2%; in assay [2], 55.6%; in assay [3] it was 31.5%; in assay [4] it was 63.6%; in assay [5] it was 40.3%; in assay [6] it was 56%.
Take `CN(C)NC1=C([N+](=O)[O-])C=NN(c2ccccc2)C1`: the growth inhibition in assay [1] was 15%; in assay [2], -1.15%; in assay [3], 13.4%; in assay [4] it was 19.4%; in assay [5], 22.1%; in assay [6] it was 51.6%.
As for `CCCCCCCCCCCC(=O)OC(COC(N)=O)COc1ccc(Cl)cc1` (stereo unspecified), the growth inhibition was -34.2% in assay [1]; -59.5% in assay [2]; -18.9% in assay [3]; 0.3% in assay [4]; -10.2% in assay [5]; -46.4% in assay [6].
